The results in this text go back to ChEMBL document CHEMBL3988442, “University of Dundee, Small-Polar-MMV Screening Library” (2021).

Molecules are shown by their SMILES.

In the first assay the target is AMP-activated protein kinase, AMPK (Homo sapiens) (UniProt P54646+O43741+P54619+Q9UGJ0+Q9Y478+Q13131+Q9UGI9). As to the kind of experiment: AMP-dependent Kinase enzyme assay. An in vitro enzyme assay that detects ADP turnover that is directly proportional to AMPK activity. This uses naive AMPK that is activated during the assay with MK-8722. It is filed as functional. On the set-up: scale not given: direction of the effect not stated beside the values. To be noted: 30 µM.
For the compound `Cn1ncc2c(NC3CN4CCC3CC4)nc(-c3ccncc3)nc21` (stereo not given), the Percent Effect was found to be 5.93%. Regarding `CC(C)[C@@H]1CN(C(=O)C2(c3ccccc3)CCN(C)CC2)C[C@H]1C(=O)O`, the Percent Effect turned out to be 3.48%. On the same count and under the same terms, with `NC1(c2nc(C(F)(F)F)cc(=O)[nH]2)CCCCC1` the figure was -5.09%; with `O=C(N[C@H]1COC[C@@H]1N1CCCC1)c1csc(-c2cccs2)n1`, 2.31%; with `Cc1nc(N)nc(C)c1CC(=O)N1CCCN(CC2CC2)C(C(C)C)C1` (stereo not given), -4.33%.

On to `COc1ccccc1CCN(C)Cc1nc(N)nc(N(C)C)n1`, for which the Percent Effect is -4.89%. Same read-out and setting: with `O=C(c1nc(=O)[nH]c2ccccc12)N1CCCC2(CCNC2)C1` (stereo not given) the figure was 1.4%.

As to `Cc1ccc2c(CC(=O)N(C)CCN(C)C)c(C)[nH]c2c1C`, the Percent Effect is -8.21%. Same read-out and setting: next, `CCCc1nc(C(=O)N[C@H]2COC[C@@H]2N2CCN(C)CC2)cs1`: -1.36%; `CC(C)(C)c1cc(=O)[nH]c(C2(N)CCCC2)n1`: 3.52%. In the case of `CC(C)NC(=O)[C@H]1CN(Cc2ccccc2)C[C@@H]1C(=O)c1ccccc1`, the Percent Effect is 7.87%. As for `CSc1nccc(N2CCC3(CCCN(CC4CC4)C3)C2)n1` (stereo not given), the Percent Effect amounted to 2.58%.

As for `Cc1nc(C)c(CC(=O)N2CCCN(CC3CC3)C(C(C)C)C2)c(=O)[nH]1` (stereo not given), the Percent Effect is -7.23%. On the same count and under the same terms, next, `CCc1cccc2c(CC(=O)N(C)CCN(C)C)c(C)[nH]c12`: 9.67%; `CCc1nnc(NC(=O)CCN2CC=C(c3cnn(C)c3)CC2)s1`: 7.71%; `CCNC(=O)[C@@H]1CN(Cc2ccccc2)C[C@H]1C(=O)c1ccc(F)cc1`: 15.1%. In the case of `COc1ccc(NC(=O)CCN2CC=C(c3cnn(C)c3)CC2)cc1Cl`, the Percent Effect was 12.5%. The same measure, in the same setting: with `O=C(c1cc2ccccc2[nH]c1=O)N1CCC2(CCCNC2)C1` (stereo not given) the figure was 16.8%.

Turning to `COc1ccc(Cl)cc1CN(C)C(=O)CN1C(=O)CCC1C` (stereo not given), the Percent Effect was 6.65%. With `O=C1CC2(CCN(Cc3ccc(Cl)s3)C2)C(=O)N1` (stereo not given), the Percent Effect was 12.7%. On to `Cc1cc(C(=O)NCC(=O)N2CCOCC2)nn1C(C)(C)C`, for which the Percent Effect worked out at 8.45%. Consider `FC(F)(F)c1nc(C2CCNCC2)no1`, for which the Percent Effect worked out at 5.73%. Regarding `O=C(NCCc1c[nH]cn1)c1ccccc1C1CCNC1` (stereo not given), the Percent Effect is -4.12%. As for `O=C(C1CC1)N1CCc2c(ncnc2N2CCN3CCCC3C2)C1` (stereo not given), the Percent Effect was -5.38%.

The next assay has as its target T1, Arginase-2, mitochondrial (Homo sapiens) (UniProt P78540).
T1 sequence (whole entry): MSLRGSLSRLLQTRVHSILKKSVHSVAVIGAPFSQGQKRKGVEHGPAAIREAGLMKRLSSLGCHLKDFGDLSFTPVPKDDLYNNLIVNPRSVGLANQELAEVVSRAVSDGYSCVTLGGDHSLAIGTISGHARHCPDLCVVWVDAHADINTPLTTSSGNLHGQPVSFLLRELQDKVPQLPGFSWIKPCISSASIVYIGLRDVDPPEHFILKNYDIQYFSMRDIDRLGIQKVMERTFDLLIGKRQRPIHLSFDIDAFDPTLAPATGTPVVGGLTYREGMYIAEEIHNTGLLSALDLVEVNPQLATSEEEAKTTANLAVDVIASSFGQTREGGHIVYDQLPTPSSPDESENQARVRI
The assay is described as follows: in vitro enzyme assay to detect the production of urea directly proportional to the activity of Arginase II. It is filed as functional. The following applies: 30 µM. Further details: scale not given: in the data most compounds retested in dose-response had high values.
Turning to `CN(Cc1cncnc1)[C@H]1CN(Cc2ccco2)[C@@H]2CCCO[C@@H]21`, the Percent Effect was 4.87%. With `O=C1CSC(c2ccc(O)cc2)c2c(n(C3CCOCC3)[nH]c2=O)N1` (stereo not given), the Percent Effect stood at 11.3%. The same measure, in the same setting: next, `Cc1nc(NCC2CC2)nc2c1COCC21CCNC1` (stereo not given): 8.11%. As to `O=C(NCc1ccccn1)[C@]12COC[C@H]1CN(Cc1ccsc1)C2`, the Percent Effect turned out to be 5.95%. As to `CSc1ccc(C2SCC(=O)Nc3c2c(=O)[nH]n3C2CCOCC2)cc1` (stereo not given), the Percent Effect was 8.11%. Take `O=C1CSC(c2ccccc2)c2c(n(C3CCOCC3)[nH]c2=O)N1` (stereo not given): the Percent Effect was found to be 5.95%.

For `O=C1CSC(c2cccnc2)c2c(n(C3CCOCC3)[nH]c2=O)N1` (stereo not given), the Percent Effect worked out at 7.03%. Consider `Cn1cc(C2SCC(=O)Nc3c2c(=O)[nH]n3C2CCOCC2)cn1` (stereo not given), for which the Percent Effect worked out at 0.54%.

Regarding `O=C1CSC(c2ccc(Cl)cc2Cl)c2c(n(C3CCOCC3)[nH]c2=O)N1` (stereo not given), the Percent Effect was found to be 8.11%. On to `O=C1CSC(c2ccsc2)c2c(n(C3CCCC3)[nH]c2=O)N1` (stereo not given), for which the Percent Effect worked out at 4.87%.

For `c1ccc(O[C@H]2CO[C@@]3(CCCN(Cc4nccs4)C3)C2)nc1`, the Percent Effect is -0.54%. The same measure, in the same setting: with `O=C1CSC(c2ccncc2)c2c(n(C3CCOCC3)[nH]c2=O)N1` (stereo not given) the figure was 9.19%; with `c1ccc(O[C@@H]2CO[C@@]3(CCCN(CC4CCOCC4)C3)C2)nc1`, 8.11%; with `c1ccc(CN2CCC3(CC2)CCN(Cc2cccnc2)C3)nc1`, 8.11%. The same measure, in the same setting: next, `CN(Cc1ccco1)[C@@H]1CN(Cc2cccnc2)[C@@H]2CCCO[C@H]12`: 2.7%; `O=C1CSC(c2ccc(F)c(Cl)c2)c2c(n(C3CCOCC3)[nH]c2=O)N1` (stereo not given): -0.54%.
